# Experimental data as given in PubChem BioAssay.
# Activity calls are given as the source filed them. Unless noted, the rule behind the calls is not given here.
# Experiments:
# [1] = anti-His antibody binders, primary screen, artefact control for SMM control protein annotation, biochemical, small-molecule microarray, 635 nm fluorescence (AID 1128); conditions: anti-His Alexa647 antibody binding, higher = more signal;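 note: score merges feature fluorescence with signal-to-noise for each printed compound spot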
# [2] = system: Human papillomavirus type 1a E7 protein (residues 1-88); assay: HPV1a E7 small-molecule binders, primary screen, biochemical, small-molecule microarray, residues 1-88, 635 nm (AID 1129); conditions: small-molecule microarray binding, fluorescence 635 nm; higher = more signal
# [3] = target: Focal adhesion kinase 1 (Homo sapiens) (UniProt Q05397); assay: small-molecule microarray binders of FAK, primary screen, biochemical, 635/667 nm fluorescence, BSA, DTT (AID 1130); conditions: PTK2 binding, 635 nm fluorescence, higher = more signal;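 note: composite of spot emission at 667 nm and signal to noise over triplicate slides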
# [4] = system: Fibrinogen (Alexa647-labelled); assay: fibrinogen binders on compound microarrays, profiling panel, artefact control for SMM control-protein annotation, biochemical, small-molecule microarray, 635/667 nm fluorescence (AID 1131); conditions: fibrinogen-A647 binding fluorescence, higher = more signal;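 note: z-score merges 667 nm fluorescence with per-spot signal-to-noise over triplicate slides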
# [5] = target: Follistatin (Homo sapiens) (UniProt P19883); assay: follistatin binders on small-molecule microarrays, primary screen, biochemical, small-molecule microarray, 635/667 nm fluorescence (AID 1132); conditions: FST binding, 635 nm fluorescence, higher = more signal
# [6] = target: Fibroblast growth factor 2 (Homo sapiens) (UniProt P09038); assay: FGF2 binders on small-molecule microarrays, primary screen, biochemical, small-molecule microarray, 635/667 nm fluorescence (AID 1133); conditions: small-molecule microarray binding, FGF2, fluorescence 635/667; higher = more signal
# [7] = mitochondrial membrane potential change in A549 cells, profiling panel, cell-based, JC-1 fluorescence, basal, 24 h, 100 nL (AID 1138); conditions: higher = more signal;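 note: A549 lung adenocarcinoma cells under basal conditions with no added stimulus; test concentration not given here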
# Lefty1 = Lefty1 binders on small-molecule microarrays, primary screen, biochemical, small-molecule microarray, 635/667 nm fluorescence (AID 1139); conditions: small-molecule microarray binding, fluorescence 635/667; higher = more signal
# [8] = system: wheat germ agglutinin (Triticum aestivum), Alexa647-labelled; assay: wheat germ agglutinin binders on compound microarrays, profiling panel, artefact control for SMM control-protein annotation, biochemical, small-molecule microarray, 635/667 nm fluorescence (AID 1140); conditions: WGA-A647 binding, 635 nm fluorescence, higher = more signal;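 note: score merges 667 nm feature emission with signal to noise over triplicate slides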
# [9] = target: Luciferin 4-monooxygenase (Photinus pyralis) (UniProt P08659); assay: firefly luciferase enzyme inhibitors, primary screen, biochemical, luminescence, purified enzyme, 2006 set (AID 1141); conditions: SteadyGlo luminescence, 30 min, higher = more signal, called active from +8 up or from −8 down;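 note: cell-free assay with purified firefly luciferase at 100 ng per well in PBS; test concentration not given here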
# [10] = system: Wnt5a (protein binding on small-molecule microarray); assay: Wnt5a binders on small-molecule microarray, primary screen, biophysical, 635/667 nm fluorescence (AID 1142); conditions: 635 nm fluorescence, higher = more signal;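 note: fluorescence read at 667 nm with signal to noise per printed feature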
# [11] = cell viability in Huh7 cells, primary screen, cytotoxicity control for HCV replication inhibitor project, CellTiter-Glo luminescence, basal, 48 h (AID 1143); conditions: Huh7 HCV replicon, higher = more signal, called active from +8 up or from −8 down;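 note: Huh7 hepatoma cells carrying a hepatitis C replication reporter with no stimulus; test concentration not given here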
# [12] = P. aeruginosa biofilm formation inhibitors, primary screen, PAO1 strain, BacTiter-Glo luminescence, LB-PBS (AID 1144); conditions: 12 h, higher = more signal
# [13] = CREB reporter modulators without forskolin, primary screen, cell-based, PC12, CRE-LacZ reporter, unstimulated (AID 1145); conditions: no forskolin, luminescence, 4.5 h, higher = more signal, called active from +8 up or from −8 down
# [14] = CREB reporter modulators under forskolin, primary screen, cell-based, PC12, CRE-LacZ reporter, forskolin-stimulated (AID 1146); conditions: luminescence, 4.5 h, higher = more signal, called active from +8 up or from −8 down;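 note: PC12 cells with 6xCRE LacZ reporter stimulated by forskolin 10 µM; beta-galactosidase reporter signal reflecting CREB driven transcription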
# [15] = target: Streptavidin (Streptomyces avidinii) (UniProt P22629); assay: streptavidin binders on small-molecule microarray, primary screen, artefact control for SMM compound annotation, biophysical, 635/667 nm fluorescence (AID 1147); conditions: streptavidin binding, higher = more signal;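 note: signal reflects streptavidin binding to arrayed compounds as a control protein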
# [16] = small-molecule binders of probe aInhba, primary screen, biochemical, small-molecule microarray, 635/667 nm fluorescence (AID 1148); conditions: higher = more signal;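 note: score merges 667nm spot fluorescence with signal-to-noise for antibody binding to printed compounds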
# Torsin-1A (Homo sapiens) [17] = target: Torsin-1A (Homo sapiens) (UniProt O14656); assay: torsin A binders from cell lysate, primary screen, small-molecule microarray, wild-type, 635/667 nm (AID 1149); conditions: COS7 hTOR1A-WT lysate, 635 nm fluorescence, higher = more signal
# Torsin-1A (Homo sapiens) [18] = target: Torsin-1A (Homo sapiens) (UniProt O14656); assay: small-molecule binders of mutant TOR1A in lysate, primary screen, cell lysate, small-molecule microarray, COS7 lysate, 635/667 nm fluorescence (AID 1150); conditions: COS7 hTOR1A mutant lysate, 635 nm fluorescence, higher = more signal;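 note: score pools 667 nm emission and signal to noise measuring lysate protein binding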
# [19] = system: Sonic hedgehog protein (Shh); assay: small-molecule binders of Shh protein, primary screen, biochemical, small-molecule microarray, 635/667 nm fluorescence (AID 1151); conditions: small-molecule microarray binding, 635 nm fluorescence; higher = more signal;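 note: Shh protein binding to compounds spotted on small-molecule microarray slides; score combines spot fluorescence intensity with signal-to-noise across triplicate slides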
# Focal adhesion kinase 1 (Homo sapiens), sequence (Q05397 whole entry, looked up): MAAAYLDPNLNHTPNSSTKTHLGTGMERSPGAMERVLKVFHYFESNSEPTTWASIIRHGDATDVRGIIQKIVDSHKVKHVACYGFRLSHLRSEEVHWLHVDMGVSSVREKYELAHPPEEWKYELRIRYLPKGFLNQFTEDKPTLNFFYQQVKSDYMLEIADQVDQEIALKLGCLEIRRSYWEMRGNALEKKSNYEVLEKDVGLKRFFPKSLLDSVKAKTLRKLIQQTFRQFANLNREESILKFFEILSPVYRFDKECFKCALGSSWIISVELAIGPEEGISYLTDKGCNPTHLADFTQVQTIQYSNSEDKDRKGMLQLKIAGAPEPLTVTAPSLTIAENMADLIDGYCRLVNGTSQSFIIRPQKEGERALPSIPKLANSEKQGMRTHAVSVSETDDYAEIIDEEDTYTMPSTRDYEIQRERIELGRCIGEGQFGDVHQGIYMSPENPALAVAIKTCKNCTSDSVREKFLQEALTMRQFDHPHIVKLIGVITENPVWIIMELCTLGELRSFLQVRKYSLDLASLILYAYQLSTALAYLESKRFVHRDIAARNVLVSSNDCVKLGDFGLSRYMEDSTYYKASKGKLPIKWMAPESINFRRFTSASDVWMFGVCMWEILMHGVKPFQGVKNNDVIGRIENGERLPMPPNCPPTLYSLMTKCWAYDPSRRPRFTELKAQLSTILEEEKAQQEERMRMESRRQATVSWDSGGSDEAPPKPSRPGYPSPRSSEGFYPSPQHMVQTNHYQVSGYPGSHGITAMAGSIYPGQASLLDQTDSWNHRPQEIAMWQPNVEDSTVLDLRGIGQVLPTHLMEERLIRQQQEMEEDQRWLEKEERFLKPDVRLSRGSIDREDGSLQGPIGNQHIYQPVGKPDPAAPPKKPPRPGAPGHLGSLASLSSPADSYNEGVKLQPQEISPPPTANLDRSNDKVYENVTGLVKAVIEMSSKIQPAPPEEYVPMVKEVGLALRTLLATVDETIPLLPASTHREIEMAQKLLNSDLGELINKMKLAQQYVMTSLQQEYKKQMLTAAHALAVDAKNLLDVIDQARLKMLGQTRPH
# Luciferin 4-monooxygenase (Photinus pyralis), sequence (P08659 whole entry, looked up): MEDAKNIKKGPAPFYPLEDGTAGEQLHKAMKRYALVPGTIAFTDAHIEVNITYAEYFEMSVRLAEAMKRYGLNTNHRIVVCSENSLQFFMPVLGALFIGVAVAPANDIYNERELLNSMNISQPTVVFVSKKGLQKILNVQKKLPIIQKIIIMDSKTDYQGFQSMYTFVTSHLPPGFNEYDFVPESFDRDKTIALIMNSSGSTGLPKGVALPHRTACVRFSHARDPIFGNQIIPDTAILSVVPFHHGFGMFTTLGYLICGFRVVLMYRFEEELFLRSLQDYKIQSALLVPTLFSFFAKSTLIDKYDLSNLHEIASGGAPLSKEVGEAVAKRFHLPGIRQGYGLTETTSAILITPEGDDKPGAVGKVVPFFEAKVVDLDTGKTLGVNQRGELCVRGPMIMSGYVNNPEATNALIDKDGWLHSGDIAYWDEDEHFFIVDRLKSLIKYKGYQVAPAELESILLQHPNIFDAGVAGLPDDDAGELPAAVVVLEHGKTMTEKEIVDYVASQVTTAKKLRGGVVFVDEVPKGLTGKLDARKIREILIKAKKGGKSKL
# Fibroblast growth factor 2 (Homo sapiens), sequence (P09038 whole entry, looked up): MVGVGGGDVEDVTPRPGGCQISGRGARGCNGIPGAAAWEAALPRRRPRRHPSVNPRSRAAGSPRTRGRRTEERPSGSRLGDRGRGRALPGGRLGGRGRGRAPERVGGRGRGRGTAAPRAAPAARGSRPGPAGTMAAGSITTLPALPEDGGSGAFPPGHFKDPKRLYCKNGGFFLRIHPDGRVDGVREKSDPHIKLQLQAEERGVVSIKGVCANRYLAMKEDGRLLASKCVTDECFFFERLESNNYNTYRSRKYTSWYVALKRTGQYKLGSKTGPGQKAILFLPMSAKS
# Torsin-1A (Homo sapiens), sequence (O14656 whole entry, looked up): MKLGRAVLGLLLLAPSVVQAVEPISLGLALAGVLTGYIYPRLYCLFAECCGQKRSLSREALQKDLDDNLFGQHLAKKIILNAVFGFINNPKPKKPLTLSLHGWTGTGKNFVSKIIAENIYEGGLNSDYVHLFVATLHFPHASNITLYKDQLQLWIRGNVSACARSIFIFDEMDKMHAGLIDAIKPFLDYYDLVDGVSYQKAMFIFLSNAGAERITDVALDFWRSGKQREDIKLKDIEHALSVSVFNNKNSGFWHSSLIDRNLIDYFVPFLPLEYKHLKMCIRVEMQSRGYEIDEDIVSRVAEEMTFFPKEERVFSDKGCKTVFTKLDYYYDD
# Follistatin (Homo sapiens), sequence (P19883 whole entry, looked up): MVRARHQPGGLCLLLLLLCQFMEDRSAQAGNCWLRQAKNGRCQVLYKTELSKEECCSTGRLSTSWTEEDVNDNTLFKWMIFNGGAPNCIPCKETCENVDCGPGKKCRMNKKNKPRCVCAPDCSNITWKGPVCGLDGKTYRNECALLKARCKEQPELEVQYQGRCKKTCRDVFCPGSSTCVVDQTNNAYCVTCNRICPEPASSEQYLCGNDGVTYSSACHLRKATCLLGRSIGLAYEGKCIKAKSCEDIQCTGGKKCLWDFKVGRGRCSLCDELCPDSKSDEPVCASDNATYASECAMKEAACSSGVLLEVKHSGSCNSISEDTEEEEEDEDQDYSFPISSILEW
# Streptavidin (Streptomyces avidinii), sequence (P22629 whole entry, looked up): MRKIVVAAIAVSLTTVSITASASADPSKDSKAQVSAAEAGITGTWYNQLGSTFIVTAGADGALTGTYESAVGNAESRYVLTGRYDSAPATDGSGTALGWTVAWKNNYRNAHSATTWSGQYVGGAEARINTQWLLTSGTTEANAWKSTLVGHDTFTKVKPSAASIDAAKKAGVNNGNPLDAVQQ
Structure (SMILES),composite z-score [1],composite z-score [2],composite z-score [3],composite z-score [4],composite z-score [5],composite z-score [6],z-score [7],composite z-score (Lefty1),composite z-score [8],z-score [9],composite z-score [10],z-score [11],z-score [12],z-score [13],z-score [14],composite z-score [15],composite z-score [16],composite z-score (Torsin-1A (Homo sapiens) [17]),composite z-score (Torsin-1A (Homo sapiens) [18]),composite z-score [19]
COC(=O)CC=C[C@@H](C)[C@@H](C=NO[C@@H](C)c1cc(-c2c(C)cc(C)cc2C)no1)OC,0.525,-1.06,-0.688,-1.47,-0.732,-1.35,-0.542,-1.43,-1.03,0.973 (inactive),-0.828,-2.12 (inactive),-0.726 (inactive),2.71 (inactive),-0.254 (inactive),-0.432,-0.249,-2.2,-2.18,-1.46
COCCOC(=O)N1C(=O)[C@@]2(c3cc(C#CC4(O)CCCCCC4)ccc31)[C@H](C(=O)N1CCN(c3ncccn3)CC1)[C@H]1C(=O)O[C@H](c3ccccc3)[C@H](c3ccccc3)N1[C@@H]2c1ccc(OCCO)cc1,2.08,1.2,0.289,0.889,1.29,1.35,-1.34,0.637,1.09,-2.19 (inactive),0.495,-3.05 (inactive),0.905 (inactive),-0.878 (inactive),-0.249 (inactive),0.436,0.303,0.227,0.425,1.17
C[C@H]1CC[C@@H](C(=O)O)N[C@@H]1c1ccc(C#CCN(C)C)cc1,0.601,0.34,0.0583,0.54,0.682,0.453,1.04,0.343,0.117,-0.931 (inactive),0.163,0.141 (inactive),-0.0379 (inactive),1.83 (inactive),-1.12 (inactive),0.85,-0.273,0.363,0.323,0.427
Cc1ccc(S[C@]2(C(=O)NCC(F)(F)F)CC(=O)N(Cc3ccccc3Cl)[C@@H]2c2ccc(CO)cc2I)cc1,-1.18,-0.0053,0.395,-0.563,-0.253,-0.624,1.14,-0.558,1.13,-0.289 (inactive),-0.273,-1.36 (inactive),0.977 (inactive),3.13 (inactive),2.82 (inactive),-0.809,-0.152,-0.396,0.288,-0.155
CCN1C(=O)[C@H]2[C@H]3[C@H](O)[C@H](O)CC(=NOCc4ccccc4)[C@H]3CC[C@H]2C1=O,-0.364,0.359,0.155,0.443,0.213,0.22,-0.442,0.228,-0.077,0.243 (inactive),-0.0887,0.856 (inactive),-0.784 (inactive),0.25 (inactive),-0.332 (inactive),0.201,-0.189,0.171,0.46,0.109
